Laboratory results: ChEMBL document CHEMBL4513135, “CO-ADD screening of IQOG CSIS (Spain) compounds”
Measured potencies and affinities stand elsewhere.

Assays:
Staphylococcus aureus = details: Concentration 32 ug.mL-1; ASSAY_TEST Inhibition of Bacterial Growth; detection method Absorption (OD600); MEDIA CAMHB; plate type 384well; NBS; CORNING #3640; time 18 hr
Escherichia coli = details: Concentration 32 ug.mL-1; ASSAY_TEST Inhibition of Bacterial Growth; detection method Absorption (OD600); MEDIA CAMHB; plate type 384well; NBS; CORNING #3640; time 18 hr

Row | Compound | Inhibition (Staphylococcus aureus) | Inhibition (Escherichia coli)
1 | COc1cccc(-c2c(C#N)c(=O)oc3c2ccc2ccccc23)c1 | 13.24% | 14.42%
2 | O=C(COc1ccc2ccccc2c1)N/N=C/c1c[nH]c2ccccc12 | 3.21% | 6.84%
3 | C=C1CNc2c(C#N)c(-c3ccccc3)c(C#N)c(=N)n21 | 17.65% | -9.94%
4 | CN1C/C(=C\Br)n2c1c(C#N)cc(C#N)c2=O | 16.92% | -11.76%
5 | COC1=C(C#N)CC(C)C(=O)N1 (stereo unspecified) | 16.96% | -13.94%
6 | COC(=O)C(=Cc1ccc(OC)cc1)NC(C)=O | 16.29% | 8.29%
7 | COc1ccc(-c2cc(-c3ccccc3)c(C#N)c(N)n2)cc1 | 10.32% | -23.38%
8 | COc1cc(CCC(N)=O)ccc1O | 8.5% | 5.11%
9 | CC(=O)N1CC(=O)NC1=S | 18.21% | 15.12%
10 | NC(=O)N/N=C/c1c[nH]c2ccccc12 | 3.48% | 5.19%
11 | Cn1c(C(=O)NCc2ccccc2)cc2cc(OCCCC3CCN(Cc4ccccc4)CC3)ccc21 | 21.45% | -9.22%
12 | COc1ccc(-c2cc(-c3cc4ccccc4nc3Cl)cc(=O)[nH]2)cc1 | 22.93% | -12.6%
13 | N#Cc1c(N)nc(NCc2ccccc2)c(C#N)c1-c1ccccc1 | -2.03% | -5.8%
14 | CCOC(=O)c1c(C)[nH]c2ccc(OC)cc12 | -4.64% | 0.02%
15 | N#Cc1cc2c(N)c3c(nc2nc1Cl)CCN(Cc1ccccc1)C3 | 31.61% | -4.39%
16 | CCOc1nc2nc(C)c(C=C3CCN(Cc4ccccc4)CC3)cc2c(-c2ccccc2)c1C#N | 33.88% | -8.83%
17 | CNCc1cc2cc(OC)ccc2n1C.Cl | 10.42% | -0.77%
18 | C#CCNc1nc(NCCC2CCN(Cc3ccccc3)CC2)c(C#N)cc1C#N | -4.51% | -8.4%
19 | C#CCN(C)Cc1cc2cc(OCc3ccccc3)ccc2n1C.O=C(O)C(=O)O | 41.66% | -11.51%

Row | Compound | Inhibition (Staphylococcus aureus) | Inhibition (Escherichia coli)
20 | CC1Cc2c(Br)nc3nc4c(c(N)c3c2NC1=O)CCCC4 (stereo unspecified) | 27.55% | -12.78%
21 | CCC(CC)NNC(=O)c1cc2ccccc2n1C | 11.92% | 13.68%
22 | C/C=C(/C#N)C(=O)OC | -6.91% | -6.93%
23 | COc1cc(C2C(C#N)=C(N)Oc3ccc4ccccc4c32)ccc1O (stereo unspecified) | 37.28% | -11.46%
24 | COc1ccccc1C1c2ccc3ccccc3c2Oc2nc3c(c(N)c21)CCCC3 (stereo unspecified) | 0.62% | 3.02%
25 | CCOC(=O)C1=C(C)NC(N)=C(C#N)C1c1ccc([N+](=O)[O-])cc1 (stereo unspecified) | 22.51% | -7.02%
26 | N#CC1(Br)C(=NBr)Oc2c(ccc3ccccc23)C1c1cccc([N+](=O)[O-])c1 (stereo unspecified) | 34.66% | -14.11%
27 | O=C(Cc1c[nH]c2ccccc12)NN=Cc1ccccc1 | 3.3% | -3.03%
28 | CCCC(C)NNC(=O)Cc1c[nH]c2ccccc12 (stereo unspecified) | 1.02% | -9.25%
29 | COc1ccc(C2c3c(ccc4ccccc34)OC(=N)C2(Br)C#N)cc1OC (stereo unspecified) | 9.13% | -16.19%
30 | CC1=C(CO)C(c2ccc(C#N)cc2)C(C#N)=C(N)O1 (stereo unspecified) | 9.52% | 17.18%
31 | COc1cccc(C2c3c(nc4c(c3N)CCCC4)Oc3ccc4ccccc4c32)c1 (stereo unspecified) | 4.84% | -1.02%
32 | N#CC1=C(N)Oc2ccc3ccccc3c2C1 | 5.91% | -5.32%
33 | N#Cc1c(N)nc(O)c(C#N)c1-c1ccccc1 | 4.47% | -25.59%
34 | CCOC(=O)c1c[nH]c2ccc(OC)cc12 | 4.86% | 9.94%
35 | C#CCNc1nc(NCCCCC2CCN(Cc3ccccc3)CC2)c(C#N)cc1C#N | 5% | -12.03%
36 | COc1ccc(C2c3c(nc4c(c3N)CCCC4)Oc3ccc4ccccc4c32)c(OC)c1 (stereo unspecified) | 15.3% | 3.89%
37 | O=Cc1c(-c2ccc(Br)cc2)nc2ccccn12 | 3.95% | 9.28%
38 | COc1ccc2cc(C3C4=C(CC(C)(C)CC4=O)Oc4nc5c(c(N)c43)CCC5)c(Cl)nc2c1 (stereo unspecified) | 18.17% | 11.31%
